Screening results: PubChem, National Center for Advancing Translational Sciences (NCATS)
Sampled rows, rich in hits. Any-hit rate of the full collection: about 19%.
Pf growth 48h – inhibits P. falciparum growth in the first generation, 48 h | AID 504832 | Potency, µM (doses to about 28.7 µM), inactives show top-dose activity change, negative = inhibition, actives largely listed as inhibitors | P. falciparum luciferase growth in erythrocytes, 48 h | 310,000 tested, 5.9% active; note: potency is the fitted concentration of half-maximal effect; % is set by controls: 0 for no effect and ±100 for the full control effect
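Luciferase-expressing P. falciparum in infected erythrocytes (2% hematocrit, 0.1% parasitemia final) in RPMI 1640/0.5% Albumax were exposed to compound for 48 hours at 37 C, 5% CO2; growth read as luminescence.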
Shiga inhibitor – inhibitors of Shiga toxin in Vero cells | Vero cells, Shiga toxin protein synthesis inhibition reporter | inhibition, % at 38.7 µM | 290,000 tested, 9.2% active | AID 2315; in the data active = inhibition mostly above about 28%, no sharp cut-off; inactive = mostly below about 43%; note: 0% is about no effect
AMA1 RON2 block – disrupts binding of P. falciparum AMA1 to RON2 | AlphaScreen AMA1-biotinylated RON2 peptide binding | Potency, µM (doses to about 58.2 µM), without a hit: top-dose activity change, negative = inhibition, actives largely listed as inhibitors | 360,000 tested, 0.2% active | AID 720542;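 note: potency is the fitted concentration of half-maximal effect; 0% = vehicle wells and -100% = peptide control; nearly all actives have a fitted effect of over 45% in size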
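AMA1 (3D7) with his tag at 25 nM final met compounds first, then biotinylated RON2 peptide at 25 nM; detection used donor plus acceptor beads, 10 µg/mL apiece, read by AlphaScreen after 30 min at room temperature.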
Cycloheximide cs – affects cycloheximide protein synthesis inhibition readout, counter-screen; cell reporter, cycloheximide protein synthesis inhibition counterscreen; max response, %; 300,000 tested, 12% active; AID 2314; in the data active = max response mostly above about 13%, no sharp cut-off; inactive = mostly below about 14%; note: read at 38.3 µM for the half of the compounds with a filed dose; 0% is about no effect
SARS PLP yeast – inhibitors of SARS-CoV papain-like protease in yeast. Potency, µM (highest dose often 32.9 µM), for the others: at the top dose activity, positive = growth rescue, actives largely listed as activators. S. cerevisiae expressing SARS-CoV PLpro, growth rescue. 330,000 tested, 0.19% active; calls by dose curve; note: potency is the fitted concentration of half-maximal effect; 0% is about no effect; nearly all actives have a fitted effect of over 55% in size
Pf growth 96h – P. falciparum growth inhibition at 96 hour, primary screen for plastid delayed-death inhibitors; P. falciparum luciferase reporter growth, 96 h; Potency, µM (titrated, usually from 28.7 µM), inactives show at the highest dose activity change, negative = inhibition, actives largely listed as inhibitors; 320,000 tested, 6.9% active; AID 504834; note: potency is the fitted concentration of half-maximal effect; % is set by controls: 0 for no effect and ±100 for the full control effect
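Delayed-death screen, second-generation endpoint: infected erythrocytes, 2% hematocrit, 0.05% parasitemia final; 96 hours at 37 C, 5% CO2; luciferase detection reagent; luminescence decrease equals reduced growth.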
* hit, by the source's call; ? = inconclusive; · = no result given; ! = not active in a repeat; [ ] = remark or other dose. Unless noted, calls come from the whole dose curve; as a rule, active = well fitted curve in the direction sought with a large enough effect; inconclusive = small, poorly fitted or top-dose-only effect, or another doubt; inactive = no such curve, though single readings can be large; an effect the other way counts as inactive or inconclusive.

SMILES	Pf growth 48h	Shiga inhibitor	AMA1 RON2 block	Cycloheximide cs	SARS PLP yeast	Pf growth 96h
CC(C)(C)c1ccc(C(=O)N2CCN(C(=O)C3CCCCC3)CC2)cc1	?	-10	5%	-4	11%	10µM*
COc1ccc(N=Nc2c(C)n[nH]c2C)cc1	53%	119*	-20%	29*	-7%	52%
Cc1cccc(NC(=O)c2cnc3scc(C)n3c2=O)c1	89%	26*	6%	19*	-6%	128%
CCOC(=O)C(Sc1ncnc2c1sc1nc(N3CCOCC3)c3c(c12)CCCC3)c1ccccc1 (centres undefined)	1.7µM*	18	·	-3	3%	?
COc1ccc(CCNC(=O)/C=C/c2ccco2)cc1OC	12%	-9	-6%	-2	7%	?
CC(=O)c1ccc(OCC(=O)Nc2ccc(N3CCCCC3)cc2)cc1	?	·	-23%	·	-8%	?
O=c1[nH]cc(CN2CCOCC2)c(=O)[nH]1	·	·	7%	·	·	·
N#CCSc1nnc(COc2ccc3ccccc3c2)o1	28%	93*	-3%	67*	-17%	·
CC(C)c1ccc(NC(=O)c2n[nH]c(=O)c3ccccc23)cc1	108%	44*	21%	45*	1%	8.3µM*
CCc1cc2c(SCC(=O)c3ccc(C)cc3)ncnc2s1	25%	9	4%	-3	-10%	?
CCOC(=O)C(NC=O)(NC(C)(C)C)C(=O)OCC	4%	-2	0%	2	-4%	15%
Cc1cc(OCCOCCNC(C)C)cc(C)c1Cl	·	-13	-28%	-4	-12%	5%
CCC(C)NC(=O)c1cnn2c(C)c3c(nc12)CCCC3 (centres undefined)	-3%	14	-5%	1	4%	10%
COc1ccc(-c2cc(NC(C)=O)c3ncc(-c4cccc(C(C)=O)c4)n3c2)cc1OC	·	·	10%	·	·	·
COc1ccc(NC(=O)CCNS(=O)(=O)c2ccc(Br)s2)cc1	40%	-2	-5%	1	3%	11%
Cc1nn(C)c(Cl)c1C(=O)NCC(=O)Nc1ccc(C(C)C)cc1	?	3	0%	5	3%	-1%
CCCCOc1ccc(C(=O)Nc2ccc(CN3CCOCC3)cc2)cc1	?	-4	6%	2	-7%	?
COC(=O)c1ccc(COc2cccc(OC)c2)o1	43%	58*	9%	22*	-1%	·
COc1ccccc1N1CCN(C(=O)C2CCN(S(=O)(=O)c3ccccc3F)CC2)CC1	?	·	0%	·	4%	?
CCCOc1ccc(N2C(=O)CC(N(CCc3ccc(OC)c(OC)c3)C(=O)c3ccccc3)C2=O)cc1 (centres undefined)	-22%	-6	-13%	-1	-1%	11%
c1ccc(SCc2cn3cccnc3n2)nc1	0%	13	-13%	14	4%	-23%
COc1ccc(N2C(=O)c3ccccc3C2=O)cc1	10%	55*	-1%	19*	-1%	?
O=[N+]([O-])c1ccc(-c2ccc(/C=N/Nc3nc(NCc4ccccc4)nc(N4CCOCC4)n3)o2)cc1	1.5µM*	37	-14%	9	-1%	?
CCC12CN(S(=O)(=O)c3ccc(C)cc3)CC(CC)(CN(S(=O)(=O)c3ccc(C)cc3)C1)C2=O	·	15	-1%	-3	1%	2.3µM*
CC(=O)c1ccc(S(=O)(=O)N2CCN(c3ccnc4cc(Cl)ccc34)CC2)cc1	·	·	-3%	·	·	·
SMILES	Pf growth 48h	Shiga inhibitor	AMA1 RON2 block	Cycloheximide cs	SARS PLP yeast	Pf growth 96h
COc1ccc(OC)c(C(c2nnnn2CC2CCCO2)N2CCN(C3CCCC3)CC2)c1 (centres undefined)	?	20	7%	4	4µM*	0%
C=CCN(c1ccccc1OC)S(=O)(=O)c1ccc(Cl)c(C(=O)NCc2ccco2)c1	·	·	-4%	·	·	·
Cc1cc(Oc2nc3c(C)cccn3c(=O)c2/C=C(\C#N)S(=O)(=O)c2ccccc2)ccc1Cl	?	1	7%	-1	9%	2.3µM*
CC12CN3CCN(C1)CC(C)(C3)C2=NN	?	74*	23%	21*	0%	?
S=C(Nc1nc2c(s1)CCCC2)NC1CC1	?	77*	41%	52*	12%	0%
Cc1cc(C(=O)Nc2cccc3ccccc23)co1	26%	28	1%	14*	-3%	?
Cc1cc(C)nc(NS(=O)(=O)c2ccc(NC(=O)Cc3ccccc3)cc2)n1	-2%	-3	-7%	-1	-3%	13µM*
Cc1cc(C)cc(NC(=O)c2cccn2-c2ncc(C(F)(F)F)cc2Cl)c1	?	2	-13%	-4	-11%	13µM*
CC(=O)c1c(C)n(CCc2ccc(Cl)cc2)c2ccc(O)cc12	11%	·	12%	0	1%	5.9µM*
Cc1cc(C)cc(NC(=O)CC2NCCNC2=O)c1 (centres undefined)	·	18	6%	1	-1%	4%
Cc1ccc2c(c1)C1CN(C)CCC1N2C(=O)c1cn(-c2ccccc2)nc1-c1ccccc1 (centres undefined)	13µM*	-9	-18%	4	1%	?
CCc1nc2ccc(C(=O)N3CCN(C(=O)c4ccco4)CC3)cn2c1N(C=O)Cc1ccc(OC)cc1	·	·	-4%	·	·	·
Cc1nc(SCc2ccccc2)c([N+](=O)[O-])[nH]1	?	21	9%	-1	-24%	16%
O=C(Nc1ccc(OC(F)F)cc1)Nc1cccc(C(F)(F)F)c1	·	-1	5%	12*	-39%	5.2µM*
CCc1cc2c(=O)n(-c3ccc(C)cc3)cnc2s1	370%	74*	-2%	53*	12%	?
Cc1ccc(S(=O)(=O)c2ccc(Oc3cccc(C)c3)cc2)cc1	48%	-3	1%	0	-11%	0%
COc1ccc(N=C2C(=Nc3ccc(OC)cc3)N(c3ccccc3)C(=S)N2C(=O)c2ccc(Cl)cc2)cc1	?	63*	32%	43*	7%	?
CN(C)c1ccc(/C=N/NC(=O)CSc2ccccn2)cc1	31%	56*	-13%	40*	0%	-1%
CC(=O)Nc1cccc(Cn2cccn2)c1	6%	6	·	-1	1%	13µM*
COc1ccc(C(c2nnnn2CC2CCCO2)N2CCN(c3cccc(C)c3C)CC2)cc1 (centres undefined)	9.3µM*	4	-1%	-5	-1%	3%
COc1ccccc1NC1=C(N2CCCCC2)C(=O)c2ccccc2C1=O	0.046µM*	38	?	23*	11%	0.093µM*
O=c1c(Cl)c(NCCO)cnn1-c1cccc(Cl)c1	39%	51*	3%	23*	0%	62%
